# Data published in ChEMBL document CHEMBL4513216, “Probing the Open Global Health Chemical Diversity Library for Multistage-Active Starting Points for Next-Generation Antimalarials” (ACS Infect Dis, 2020).
# The campaign covered roughly 69,000 compounds. About 8,600 (12%) showed an effect of 50% or more. For the sample, strong results were picked, then their nearest neighbours and some compounds at random.
# Test system: Plasmodium berghei
# Assay: Screen against P. berghei liver stage (PbLuc), transformed with Luciferase, at 10uM
# Assay type: functional, HepG2
# Details: tested at 10 uM
row,Structure (SMILES),INHIBITION [%]
1,COc1ccc(CN2CC[C@@H](O)[C@@H]2Cc2cnn(C)c2)cc1,33.4
2,Cc1cc(N2CCC(N(C)C(=O)Nc3ccccc3)CC2)nc(C)n1,4.71
3,Cc1cc(-c2nn(C)c(Cl)c2CN2CCN(C)C(C(=O)O)C2)no1 (centres undefined),59.4
4,Cc1cc(C)n(CCC(=O)N2CCCCC2c2nccs2)n1 (centres undefined),36.3
5,NC(=O)c1nc(COc2ccc3c(c2)OCO3)no1,-83.7
6,CC(C)Nc1ncc(-c2ccncc2)c([C@@H]2CCCO2)n1,11.8
7,Cc1nc(CN2CCCC(N(C)Cc3nc(C)c(C)o3)C2)no1 (centres undefined),-31.8
8,Cc1c(C(=O)NCc2ccnc(OCC(F)(F)F)c2)cnn1C,-6.11
9,O=C(c1ccc(-n2cccn2)nc1)N1CCC(c2ccc(O)cc2)CC1,50.1
10,O=C(Cc1ccsc1)N1CCN(CC2CC2)c2ncccc2C1,29.4
11,COCCNc1ccc(CC2CCCN(C3CCOCC3)C2)nn1 (centres undefined),7.71
12,Cc1ccc(N2CCCc3sc(C(=O)NCc4ccncc4)nc32)nn1,42.5
13,Cc1ccc(NC2COC3(CCN(Cc4ccn(C)n4)CC3)C2)nn1 (centres undefined),-4.99
14,Cc1ncsc1CNC(=O)NCC1(c2ccc3c(c2)OCO3)CC1,70.2
15,Cn1cnnc1SCC(=O)N1C[C@@H]2CC[C@H]1CN(Cc1cccnc1)C2,6.28
16,Cc1ccccc1OC1CCN(CC(=O)Nc2ccn(C)n2)CC1,15.1
17,CCc1nc2ccccc2c(=O)n1CC1(O)CCN(C(=O)C(C)C)CC1,35.2
18,c1ccc(COCCN2CCc3[nH]cnc3C2c2ccoc2)cc1 (centres undefined),9.63
19,CS(=O)(=O)NC(=O)c1nnn(-c2ccccc2)c1C1CC1,8.64
20,Cn1cccc1C(=O)NC(C)(C(N)=O)c1cccc(Cl)c1 (centres undefined),11.5
21,O=C(C1CCOCC1)N1C[C@@H]2CC[C@H]1CN(C1Cc3ccccc3C1)C2,-59.3
22,CC(C)(C)CC(=O)N1CCc2sccc2C1,-46.6
23,CNC(=O)N1CC[C@@H]2CN(Cc3cccc(OC)c3)S(=O)(=O)[C@@H]2CC1,63.8
24,CN(C)c1ncc(-c2ccc(C(N)=O)cc2)c(C2CCNC2)n1 (centres undefined),6.33
25,N#Cc1cccnc1N1CCCC(CO)(Cc2ccc(F)cc2)C1 (centres undefined),85.5
26,CC(C)(C)C1SCC(=O)Nc2c1c(O)nn2C1CCCCC1 (centres undefined),37.4
27,Cc1cn2c(n1)CCC(NC(=O)c1ccc(CS(C)(=O)=O)o1)C2 (centres undefined),13.1

row,Structure (SMILES),INHIBITION [%]
1,Cc1nc(N2CCC(CN3CCCC3)CC2)c2cnn(C)c2n1,57.2
2,CN(Cc1cccnc1)C1CC2(CCN(c3ncccn3)CC2)C1,-20.8
3,CN1C[C@@H]2CN(C(=O)C3CCOC3)C[C@@H]2C1=O (some centres undefined),33
4,Cc1ccsc1C(=O)N1CCC(Nc2cccnc2)CC1,-36.6
5,CCOC1CC2(CCN(C(=O)COC)CC2)c2cc(F)ccc21 (centres undefined),19.8
6,NC(=O)NC(=O)CCN(Cc1ccccc1)CC1CCOCC1,6.23
7,CSCC(C)NCc1ccc2[nH]c(C)c(C)c2c1 (centres undefined),76.9
8,Cn1nc(COc2cccnc2)c2c1CCN(Cc1ccco1)C2,31.4
9,Cc1ccc(NC(=O)N(C)Cc2cnn(C)c2)c(C)c1,-29.1
10,FC(F)(F)c1cc(N2CCc3ncnc(NC4CC4)c3CC2)ncn1,-31.6
11,CO[C@H]1CCN(C(=O)c2ccc3[nH]nnc3c2)C[C@@]12CCCO2,5.34
12,CCC1CN(CC(=O)Nc2sccc2C#N)CCO1 (centres undefined),17
13,COCC1CC2(CCN(c3cccc(C)n3)CC2)CN1c1ncccn1 (centres undefined),46.6
14,c1cnc(NCc2ncn3c2CN(Cc2cccnc2)CCC3)nc1,36.1
15,O=C1CC(c2cccs2)Cc2[nH]c(=O)c(C(=O)NC3CCCC3)cc21 (centres undefined),59.5
16,Cc1cnn(C2CN(Cc3nc4cc(Cl)ccc4n3C)C2)c1,-10.6
17,CCn1nnc2c1C(COCCN(C)C)CN(S(C)(=O)=O)C2 (centres undefined),43.8
18,CN(CCOc1ccccc1)C(=O)Nc1cccn(C)c1=O,82.4
19,N#Cc1ccc(OCCCN2CCOC(Cn3cncn3)C2)cc1 (centres undefined),36.1
20,CC(C)CN1C(=O)C[C@@H]2[C@@H]1CCN2Cc1cccc(C#N)c1,63.7
21,Cc1cc(C(=O)NC2=NCCS2)c(C)n1-c1ccccn1,42.1
22,CCOc1ccccc1-n1c(C2CC2)n[nH]c1=O,-8.25
23,CN(C(=O)c1ccccn1)c1nnc(C2CCOC2)s1 (centres undefined),-13.745
24,Cc1ccc(CN2CCCC3(CCCN3S(C)(=O)=O)C2)s1 (centres undefined),63.8
25,COc1ccc2c(c1)C(C(=O)N(C)CCc1cnn(C)c1)CC(=O)N2 (centres undefined),82.3
26,CCn1cc(S(=O)(=O)N2CCN(S(=O)(=O)c3ccc(Br)s3)CC2)c(C)n1,24.2
27,CCOc1ccc(N2CCCN=C2NC(=O)c2cccc(C)c2)cc1,54
